# Assay results taken from PubChem BioAssay (NCATS).
# Records with an inconclusive call do not appear. Unmarked numbers belong to inactive results. Activity calls are given as the source filed them. The call rests on the fitted dose curve.
# Assay: Primary qHTS for Huh7 cytotoxicity: counterscreen for inhibitors of MERS-S pseudotyped particle cell entry (AID 1479147)
# Details: cell viability read-out; series mostly up to 57.1 µM; activity change, negative = cytotoxicity: at the top concentration
# On the % scale 0 is the no-effect control and ±100 the full control effect.
Structure (SMILES),outcome,"activity change, negative = cytotoxicity"
CC[C@@H]1/C=C(\C)C[C@H](C)C[C@H](OC)[C@H]2O[C@@](O)(C(=O)C(=O)N3CCCC[C@H]3C(=O)O[C@H](/C(C)=C/[C@@H]3CC[C@H](Cl)[C@H](OC)C3)[C@H](C)[C@@H](O)CC1=O)[C@H](C)C[C@@H]2OC,inactive,
CCCN1C[C@H](C)[C@@H](O)[C@](C)(O)[C@@H](CC)OC(=O)[C@H](C)[C@@H](O[C@H]2C[C@@](C)(OC)[C@@H](O)[C@H](C)O2)C(C)[C@@H](O[C@@H]2O[C@H](C)C[C@H](N(C)C)[C@H]2O)[C@](C)(O)C[C@H]1C (some centres undefined),inactive,
COC(=O)C1=C(C#N)NC(C)=C(C(=O)OC(C)C)C1c1cccc([N+](=O)[O-])c1 (centres undefined),,-3.06%
Cc1cnc(C(=O)N[C@H]2CCCCC/C=C\[C@H]3C[C@@]3(C(=O)NS(=O)(=O)C3CC3)NC(=O)[C@@H]3C[C@@H](Oc4nc5ccccc5c5ccccc45)CN3C2=O)cn1,inactive,
OC(CCN1CCCCC1)(c1ccccc1)C1CCCC1 (centres undefined),inactive,
CO[C@H]1/C=C\O[C@@]2(C)Oc3c(C)c(O)c4c(O)c(c5c(c4c3C2=O)=NC2(CCN(CC(C)C)CC2)N=5)NC(=O)/C(C)=C\C=C/[C@H](C)[C@H](O)[C@@H](C)[C@@H](O)[C@@H](C)[C@H](OC(C)=O)[C@@H]1C,,0.739%
N#Cc1ccc2[nH]cc(CCCCN3CCN(c4ccc5oc(C(N)=O)cc5c4)CC3)c2c1,inactive,
[2H]C([2H])([2H])C(O)([C@@H](C)/C=C/[C@@H](C)[C@H]1CC[C@H]2/C(=C/C=C3C[C@@H](O)C[C@H](O)C3)CCC[C@]12C)C([2H])([2H])[2H],,-6.92%
CC(CN1c2ccccc2Sc2cccnc21)N(C)C (centres undefined),inactive,

# Assay: Primary qHTS for Vero E6 cytotoxicity: counterscreen for inhibitors of SARS-S pseudo-typed particle cell entry (AID 1479150)
# Details: cell viability; series mostly up to 57.1 µM; activity change, negative = cytotoxicity: at the top concentration
Structure (SMILES),outcome,"activity change, negative = cytotoxicity"
CC(C)C[C@H]1C(=O)N2CCC[C@H]2[C@]2(O)O[C@](NC(=O)[C@@H]3C=C4c5cccc6[nH]c(Br)c(c56)CC4N(C)C3)(C(C)C)C(=O)N12 (some centres undefined),inactive,
CCCCCCCCCC(=O)OCCN1CCN(CCCN2c3ccccc3Sc3ccc(C(F)(F)F)cc32)CC1,inactive,
CCC1OC(=O)[C@H](C)C(=O)[C@H](C)[C@@H](OC2O[C@H](C)C[C@H](N(C)C)[C@H]2O)[C@](C)(OC)C[C@@H](C)C(=O)[C@@H](C)[C@@H]2N(CCCCn3cnc(-c4cccnc4)c3)C(=O)O[C@]12C (some centres undefined),,4.32%
CCCCCCCC(=O)N[C@H](CN1CCCC1)[C@H](O)c1ccc2c(c1)OCCO2,inactive,
COc1c(-c2ccc3cc(NS(C)(=O)=O)ccc3c2)cc(-n2ccc(=O)[nH]c2=O)cc1C(C)(C)C,inactive,
CC(CC(c1ccccc1)c1ccccc1)NC(C)(C)C (centres undefined),inactive,
COC(=O)N[C@H](C(=O)N1CCC[C@H]1c1ncc(-c2ccc(-c3ccc(-c4cnc([C@@H]5CCCN5C(=O)[C@@H](NC(=O)OC)C(C)C)[nH]4)cc3)cc2)[nH]1)C(C)C,inactive,
OC[C@H]1NC[C@H](O)[C@@H](O)[C@@H]1O,,-2.38%
CC[C@@H](C(=O)[C@@H](C)[C@@H](O)[C@H](C)CCc1ccc(C)c(O)c1C(=O)O)[C@H]1O[C@](CC)([C@H]2CC[C@](O)(CC)[C@H](C)O2)C[C@@H]1C,,1.59%
CCCCCCCCCC(=O)NO,,4.06%
CC(C)(C)NCC(O)COc1ccccc1C1CCCC1 (centres undefined),inactive,
CCCCCCCC(=O)CC[C@@H]1[C@@H](C/C=C\CCCC(=O)OC(C)C)[C@@H](O)C[C@H]1O,,0.236%
C=Cc1c(C)c2cc3nc(cc4[nH]c(cc5nc(cc1[nH]2)C(C)=C5CCC(=O)O)c(CCC(=O)OC)c4C)[C@@]1(C)C3=CC=C(C(=O)OC)[C@@H]1C(=O)OC,,3.98%
O=C1[C@@H]2[C@H]3CC[C@H](C3)[C@@H]2C(=O)N1C[C@@H]1CCCC[C@H]1CN1CCN(c2nsc3ccccc23)CC1,,1.71%
Cc1cncc(CN2CCC(=C3c4ccc(Cl)cc4CCc4cccnc43)CC2)c1,inactive,
C=CC[C@@H]1/C=C(\C)C[C@H](C)C[C@H](OC)[C@H]2O[C@@](O)(C(=O)C(=O)N3CCCC[C@H]3C(=O)O[C@H](/C(C)=C/[C@@H]3CC[C@@H](O)[C@H](OC)C3)[C@H](C)[C@@H](O)CC1=O)[C@H](C)C[C@@H]2OC,inactive,
CCN1CCC(=C2c3ccccc3CCc3ccccc32)C1C (centres undefined),,4.6%
COc1cc2c(cc1OC)[C@H]1C[C@@H](OC(=O)[C@@H](N)C(C)C)[C@H](CC(C)C)CN1CC2,inactive,
CCN1CCN(Cc2ccc(Nc3ncc(F)c(-c4cc(F)c5nc(C)n(C(C)C)c5c4)n3)nc2)CC1,inactive,
Cc1cc(-n2c(=O)[nH]c(=O)n(C)c2=O)ccc1Oc1ccc(SC(F)(F)F)cc1,,-0.243%

Structure (SMILES),outcome,"activity change, negative = cytotoxicity"
Cc1ccc(C2(O)CCN(CCCC(=O)c3ccc(F)cc3)CC2)cc1,,0.887%
O=C(CCCN1CCC(C(=O)c2ccc(F)cc2)CC1)c1ccc(F)cc1,,4.96%
CCOC(=O)Oc1c(OC)cc(C(=O)O[C@@H]2C[C@@H]3CN4CCc5c([nH]c6cc(OC)ccc56)[C@H]4C[C@@H]3[C@H](C(=O)OC)[C@H]2OC)cc1OC,inactive,
CC(=O)c1ccc2c(c1)N(CCCN1CCN(CCO)CC1)c1ccccc1S2,,-9.12%
CC(=O)O[C@]1(C(C)=O)CC[C@H]2[C@@H]3C=C(C)C4=CC(=O)CC[C@@H]4[C@H]3CC[C@@]21C,,0.257%
CCCCCCC(COC(=O)c1cccnc1)(COC(=O)c1cccnc1)COC(=O)c1cccnc1,,-11.3%
CC[C@@H](C)[C@H]1O[C@]2(CC[C@@H]1C)C[C@@H]1C[C@@H](C/C=C(\C)[C@@H](O[C@H]3C[C@H](OC)[C@@H](O[C@H]4C[C@H](OC)[C@@H](O)[C@H](C)O4)[C@H](C)O3)[C@@H](C)/C=C/C=C3\CO[C@@H]4[C@H](O)C(C)=C[C@@H](C(=O)O1)[C@]34O)O2,,-20.5%
COc1cc2[nH]c(C)c(CCN3CCN(c4ccccc4)CC3)c2cc1OC,,-0.0602%
CNS(=O)(=O)CC1CCC(N(C)c2ncnc3[nH]ccc23)CC1 (centres undefined),inactive,
CCCCCCCCCC(=O)OCCN1CCN(CC/C=C2\c3ccccc3Sc3ccc(C(F)(F)F)cc32)CC1,inactive,
O=C(O)c1ccc2nc(-c3cc(Cl)cc(Cl)c3)oc2c1,inactive,
CC[C@@H]1/C=C(\C)C[C@H](C)C[C@H](OC)[C@H]2O[C@@](O)(C(=O)C(=O)N3CCCC[C@H]3C(=O)O[C@H](/C(C)=C/[C@@H]3CC[C@H](Cl)[C@H](OC)C3)[C@H](C)[C@@H](O)CC1=O)[C@H](C)C[C@@H]2OC,inactive,
CCCN1C[C@H](C)[C@@H](O)[C@](C)(O)[C@@H](CC)OC(=O)[C@H](C)[C@@H](O[C@H]2C[C@@](C)(OC)[C@@H](O)[C@H](C)O2)C(C)[C@@H](O[C@@H]2O[C@H](C)C[C@H](N(C)C)[C@H]2O)[C@](C)(O)C[C@H]1C (some centres undefined),,3.28%
COC(=O)C1=C(C#N)NC(C)=C(C(=O)OC(C)C)C1c1cccc([N+](=O)[O-])c1 (centres undefined),,4.65%
Cc1cnc(C(=O)N[C@H]2CCCCC/C=C\[C@H]3C[C@@]3(C(=O)NS(=O)(=O)C3CC3)NC(=O)[C@@H]3C[C@@H](Oc4nc5ccccc5c5ccccc45)CN3C2=O)cn1,,1.76%
OC(CCN1CCCCC1)(c1ccccc1)C1CCCC1 (centres undefined),,2.05%
CO[C@H]1/C=C\O[C@@]2(C)Oc3c(C)c(O)c4c(O)c(c5c(c4c3C2=O)=NC2(CCN(CC(C)C)CC2)N=5)NC(=O)/C(C)=C\C=C/[C@H](C)[C@H](O)[C@@H](C)[C@@H](O)[C@@H](C)[C@H](OC(C)=O)[C@@H]1C,,-1.95%
N#Cc1ccc2[nH]cc(CCCCN3CCN(c4ccc5oc(C(N)=O)cc5c4)CC3)c2c1,inactive,
[2H]C([2H])([2H])C(O)([C@@H](C)/C=C/[C@@H](C)[C@H]1CC[C@H]2/C(=C/C=C3C[C@@H](O)C[C@H](O)C3)CCC[C@]12C)C([2H])([2H])[2H],inactive,
CC(CN1c2ccccc2Sc2cccnc21)N(C)C (centres undefined),inactive,
